Read-out in assay [1]: Tissue Factor, F3 (gene 2152)
The experiment in a line: BSK_CASM3C_TissueFactor: BioMAP Diversity Plus: CASM3C Assay for Tissue Factor Biomarker Activity (AID 2283052).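 Note: cell surface tissue factor protein level read by ELISA.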 Conditions: primary human coronary artery smooth muscle cells; actives raise or lower the signal.

Read-out in assay [2]: Interferon-gamma inducible Protein 10 (IP10), CXCL10 (gene 3627)
In words: BSK_hDFCGF_IP10: BioMAP Diversity Plus: hDFCGF Assay for Interferon-gamma inducible Protein 10 (IP10) Biomarker Activity (AID 2283053). Conditions: primary human foreskin fibroblasts; actives raise or lower the signal. An outline of the steps:
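Primary foreskin fibroblasts, human; 24 h compound exposure; IP-10 by ELISA; bidirectional fit vs DMSO.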

Read-out in assay [3]: Urokinase-type plasminogen activator receptor (uPAR), PLAUR (gene 5329)
In words: BSK_CASM3C_uPAR: BioMAP Diversity Plus: CASM3C Assay for Urokinase-type plasminogen activator receptor (uPAR) Biomarker Activity (AID 2283054).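 Note: cell-surface uPAR protein level quantified by ELISA.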 Conditions: primary human coronary artery smooth muscle cells; actives raise or lower the signal.

Read-out in assay [4]: Vascular cell adhesion molecule 1 (VCAM1), VCAM1 (gene 7412)
The experiment in a line: BSK_CASM3C_VCAM1: BioMAP Diversity Plus: CASM3C Assay for Vascular cell adhesion molecule 1 (VCAM1) Biomarker Activity (AID 2283055).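 Note: VCAM-1 protein level quantified by ELISA on the cells.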 Conditions: primary human coronary artery smooth muscle cells; actives raise or lower the signal.

Read-out in assay [5]: Collagen III, COL3A1 (gene 1281)
The experiment in a line: BSK_hDFCGF_CollagenIII: BioMAP Diversity Plus: hDFCGF Assay for Collagen III Biomarker Activity (AID 2283056). Conditions: primary human foreskin fibroblasts; actives raise or lower the signal. An outline of the steps: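 hDFCGF primary human dermal fibroblasts; 24 h chemical exposure; collagen III by ELISA; bidirectional curve fit vs DMSO baseline (gain or loss of signal).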

Read-out in assay [6]: Epidermal growth factor receptor (EGFR), EGFR (gene 1956)
The experiment in a line: BSK_hDFCGF_EGFR: BioMAP Diversity Plus: hDFCGF Assay for Epidermal growth factor receptor (EGFR) Biomarker Activity (AID 2283057). Conditions: primary human foreskin fibroblasts; actives raise or lower the signal. An outline of the steps:
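hDFCGF system, primary human foreskin fibroblasts; compound 24 h; EGFR measured by ELISA; DMSO = negative control/baseline; bidirectional fitting.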

Read-out in assay [7]: Interleukin-8 (IL8), CXCL8 (gene 3576)
The experiment in a line: BSK_hDFCGF_IL8: BioMAP Diversity Plus: hDFCGF Assay for Interleukin-8 (IL8) Biomarker Activity (AID 2283058). Conditions: primary human foreskin fibroblasts; actives raise or lower the signal. The gist of the method: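 ELISA read-out of IL-8 from primary human foreskin fibroblast cultures taken 24 h after dosing; values are bidirectional fits relative to DMSO vehicle.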

A short description of assay [8]: BSK_hDFCGF_Proliferation: Cell Proliferation Assessment in the BioMAP Diversity Plus: hDFCGF Assay (AID 2283059).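 Note: curves fitted for both rise and fall of signal versus DMSO baseline.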 Conditions: primary human foreskin fibroblasts. An outline of the steps:
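This proliferation readout used SRB total-protein staining of human foreskin fibroblasts […], normalized to DMSO with bidirectional curve fitting.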

Read-out in assay [9]: Macrophage colony-stimulating factor (MCSF), CSF1 (gene 1435)
The experiment in a line: BSK_hDFCGF_MCSF: BioMAP Diversity Plus: hDFCGF Assay for Macrophage colony-stimulating factor (MCSF) Biomarker Activity (AID 2283060). Conditions: primary human foreskin fibroblasts; actives raise or lower the signal. The gist of the method:
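ELISA read-out of M-CSF in human dermal foreskin fibroblast cultures, 24 h after chemical dosing; gain or loss of signal fitted bidirectionally relative to DMSO baseline.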

Assay [10] is described as follows: BSK_hDFCGF_SRB: Viability Assessment in the BioMAP Diversity Plus: hDFCGF Assay (AID 2283061).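 Note: cells exposed to compound for 24 h before the read.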 Conditions: primary human foreskin fibroblasts. An outline of the steps: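 Primary human foreskin fibroblasts; 24 h post-dose; fixed 10% TCA, stained 0.1% SRB, A560 read; total protein as overt cytotoxicity measure; curves fit bidirectionally vs DMSO control.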
Read-out in assay [11]: TIMP metallopeptidase inhibitor 1 (TIMP1), TIMP1 (gene 7076)
In words: BSK_hDFCGF_TIMP1: BioMAP Diversity Plus: hDFCGF Assay for TIMP metallopeptidase inhibitor 1 (TIMP1) Biomarker Activity (AID 2283062). Conditions: primary human foreskin fibroblasts; actives raise or lower the signal. The gist of the method: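 ELISA readout of TIMP-1 from human dermal foreskin fibroblast cultures 24 h post-dosing. Curves were fitted in both directions against DMSO baseline, with SRB total-protein staining in parallel cultures as a cytotoxicity check.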

Read-out in assay [12]: Monokine induced gamma interferon (MIG), CXCL9 (gene 4283)
The experiment in a line: BSK_hDFCGF_MIG: BioMAP Diversity Plus: hDFCGF Assay for Monokine induced gamma interferon (MIG) Biomarker Activity (AID 2283063). Conditions: primary human foreskin fibroblasts; actives raise or lower the signal. An outline of the steps: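 Fibroblasts (human foreskin, primary) dosed, 24 h, MIG by ELISA; fit bidirectional vs DMSO.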

Read-out in assay [13]: Matrix Metallopeptidase 1 (MMP1), MMP1 (gene 4312)
In words: BSK_hDFCGF_MMP1: BioMAP Diversity Plus: hDFCGF Assay for Matrix Metallopeptidase 1 (MMP1) Biomarker Activity (AID 2283064). Conditions: primary human foreskin fibroblasts; actives raise or lower the signal. The gist of the method: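 Primary human foreskin fibroblasts in the hDFCGF system were dosed with test chemical, and MMP1 was measured by ELISA 24 h later. Values come from bidirectional curve fitting against the DMSO baseline.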

Read-out in assay [14]: Vascular cell adhesion molecule 1 (VCAM1), VCAM1 (gene 7412)
In words: BSK_hDFCGF_VCAM1: BioMAP Diversity Plus: hDFCGF Assay for Vascular cell adhesion molecule 1 (VCAM1) Biomarker Activity (AID 2283065). Conditions: primary human foreskin fibroblasts; actives raise or lower the signal. The gist of the method:
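ELISA read-out of VCAM-1 on human skin fibroblasts, 24 h post-dose; gain or loss of signal fitted bidirectionally against DMSO baseline.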

Read-out in assay [15]: Plasminogen activator inhibitor-1 (PAI1), SERPINE1 (gene 5054)
The experiment in a line: BSK_hDFCGF_PAI1: BioMAP Diversity Plus: hDFCGF Assay for Plasminogen activator inhibitor-1 (PAI1) Biomarker Activity (AID 2283066). Conditions: primary human foreskin fibroblasts; actives raise or lower the signal. An outline of the steps:
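Primary dermal fibroblasts (human foreskin), hDFCGF system; compound 24 h; PAI-1 by ELISA; bidirectional fit vs DMSO control.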

Read-out in assay [16]: Interferon-gamma inducible Protein 10 (IP10), CXCL10 (gene 3627)
In words: BSK_KF3CT_IP10: BioMAP Diversity Plus: KF3CT Assay for Interferon-gamma inducible Protein 10 (IP10) Biomarker Activity (AID 2283068). Conditions: primary human keratinocytes with fibroblasts; actives raise or lower the signal. The gist of the method:
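Signal is secreted/surface IP-10 by ELISA in a human primary skin co-culture of keratinocytes and foreskin fibroblasts, taken 24 h post-dosing; DMSO served as negative control.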

Assay [17] in a line: BSK_KF3CT_SRB: Viability Assessment in the BioMAP Diversity Plus: KF3CT Assay (AID 2283069).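 Note: total protein by sulforhodamine B staining as a cytotoxicity measure; read 24 h after compound addition.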 Conditions: primary human keratinocytes with fibroblasts. An outline of the steps: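 Human primary keratinocyte plus foreskin fibroblast co-culture exposed to chemicals for 24 h. Total protein measured by 0.1% sulforhodamine B staining after 10% TCA fixation, read at 560 nm; bidirectional fitting versus DMSO baseline.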

Read-out in assay [18]: Interleukin-1 alpha (IL1a), IL1A (gene 3552)
In words: BSK_KF3CT_IL1a: BioMAP Diversity Plus: KF3CT Assay for Interleukin-1 alpha (IL1a) Biomarker Activity (AID 2283070). Conditions: primary human keratinocytes with fibroblasts; actives raise or lower the signal. The gist of the method: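 Human keratinocyte plus foreskin fibroblast primary co-culture, sampled 24 h after chemical dosing. IL-1a measured by ELISA; responses fitted bidirectionally against DMSO baseline (negative control), so gain or loss of signal both count.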

Read-out in assay [19]: TIMP metallopeptidase inhibitor 2 (TIMP2), TIMP2 (gene 7077)
In words: BSK_KF3CT_TIMP2: BioMAP Diversity Plus: KF3CT Assay for TIMP metallopeptidase inhibitor 2 (TIMP2) Biomarker Activity (AID 2283071). Conditions: primary human keratinocytes with fibroblasts; actives raise or lower the signal. An outline of the steps:
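Cells: human keratinocytes co-cultured with foreskin fibroblasts. Treat with chemical, 24 h. Measure TIMP-2 by ELISA; fit curves bidirectionally vs DMSO baseline.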

Read-out in assay [20]: Intercellular Adhesion Molecule 1 (ICAM1), ICAM1 (gene 3383)
In words: BSK_KF3CT_ICAM1: BioMAP Diversity Plus: KF3CT Assay for Intercellular Adhesion Molecule 1 (ICAM1) Biomarker Activity (AID 2283067). Conditions: primary human keratinocytes with fibroblasts; actives raise or lower the signal. The gist of the method: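 ELISA readout of ICAM-1; KF3CT human skin co-culture (keratinocytes + foreskin fibroblasts), 24 h post-dose; gain/loss fit vs DMSO baseline.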

The structures appear in SMILES notation. The source made the active and inactive calls. Rule for the calls: active = hit-call score of the fitted dose curve at least 0.9, where 1 is the maximum; inactive = score below 0.9.

As for `Cc1ccc([N+](=O)[O-])cc1`, the result in assay [1], in assay [2], in assay [3], in [4], in [5] and in [6] was inactive. The result in assay [7], in assay [8], in assay [9], in [10], in assay [11] and in assay [12] was inactive. In addition, the result in [13], in assay [14], in assay [15], in assay [16], in [17] and in [18] was inactive. Also, the outcome in [19] was inactive.

With `CC(O)CCO` (stereo unspecified), the outcome in assay [1], in assay [2], in [3], in assay [4], in assay [5] and in assay [6] was inactive. Moreover, the result in [7], in assay [8], in assay [9], in assay [10], in [11] and in assay [12] was inactive. The result in [13], in assay [14], in assay [15], in assay [16], in [17] and in assay [18] was inactive. In addition, the result in assay [19] was inactive.

Turning to `Brc1ccc(Oc2ccccc2)cc1`, the outcome in assay [1], in assay [2], in assay [3], in assay [4], in [5] and in [6] was inactive. Moreover, the outcome in [7], in assay [8], in [9], in assay [10], in assay [11] and in [12] was inactive. Also, the outcome in [13], in assay [14], in [15], in [20], in assay [16] and in assay [17] was inactive. Moreover, the outcome in [18] and in [19] was inactive.

As for `O=C(Oc1ccc(Br)cc1)N1CCN2CCC1CC2`, the result in assay [1], in assay [2], in assay [3], in [4], in [5] and in [6] was inactive. Moreover, the outcome in assay [7], in [8], in assay [9], in [10], in assay [11] and in [12] was inactive. Also, the result in [13], in assay [14], in [15], in assay [20], in assay [16] and in assay [17] was inactive. For the same compound, the result in assay [18] and in assay [19] was inactive.

`C[N+](C)(C)CC1CO1` (stereo unspecified): the result in [1], in assay [2], in assay [3], in assay [4], in assay [5] and in assay [6] was inactive. The result in [7], in assay [8], in [9], in assay [10], in assay [11] and in [12] was inactive. The result in assay [13], in [14], in assay [15], in assay [20], in [16] and in assay [17] was inactive. The outcome in [18] and in assay [19] was inactive.

For the compound `c1ccc(NNc2ccccc2)cc1`, the outcome in [1], in assay [2], in assay [3], in assay [4], in [5] and in assay [6] was inactive. The outcome in [7], in [8], in [9], in [10], in assay [11] and in assay [12] was inactive. In addition, the result in [13], in assay [14], in [15], in assay [20], in assay [16] and in assay [17] was inactive. In addition, the outcome in assay [18] and in assay [19] was inactive.

Take `Cc1ccc(N)c(N)c1`: the result in [1], in assay [3], in assay [6], in [7], in assay [9] and in assay [10] was inactive. In addition, the outcome in assay [11], in assay [13], in assay [14], in assay [15], in assay [20] and in assay [17] was inactive. Moreover, the result in assay [18] and in assay [19] was inactive. In addition, the AC50 – broadly, the concentration giving half of the maximal activity seen – in [2] is 3.97 µM (active); in [4] it was 8.46 µM (active); in assay [5] it was 6.88 µM (active); in [8], 14.7 µM (active); in assay [12], 3.65 µM (active).

On to `Oc1ccccc1Cl`, for which the result in assay [1], in assay [2], in [3], in assay [4], in assay [5] and in assay [6] was inactive. Further, the outcome in assay [7], in [8], in assay [9], in assay [10], in [11] and in assay [12] was inactive. Besides, the result in [13], in assay [14], in assay [15], in assay [20], in assay [16] and in assay [17] was inactive. The result in [18] and in assay [19] was inactive.

For the compound `COP(=S)(OC)SCN1C(=O)c2ccccc2C1=O`, the outcome in assay [1], in [2], in assay [3], in [4], in [5] and in assay [6] was inactive. The result in [7], in assay [8], in assay [9], in [10], in assay [11] and in assay [12] was inactive. The outcome in assay [13], in [14], in assay [15], in assay [16], in assay [17] and in assay [18] was inactive. Also, in assay [19], the result was inactive.

Source of the values: PubChem BioAssay (EPA / NIEHS).
